Test results reported in PubChem BioAssay (Tox21).
Inconclusive results are not listed. Active and inactive are the calls of the source. Unless noted, the call rests on the fitted dose curve; in most records, active means well fitted curve in the direction sought with a large enough effect in the repeat runs; inconclusive means weak or mixed curves; inactive means no such curve, though single readings can be large; an effect the other way counts as inactive or inconclusive.

Columns and labels:
[1] = qHTS assay to identify small molecule antagonists of the thyroid receptor (TR) signaling pathway (AID 743065); further: series mostly up to about 70 µM; nearly all actives have a fitted effect of over 55% in size
In short: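 GH3.TRE-Luc rat pituitary cells carrying two TR response elements driving luciferase were plated for 4 h, given compound plus 1 nM T3 (final), and incubated 23.5 h at 37 C. ONE-Glo luminescence measured reporter inhibition; CellTiter-Fluor fluorescence tracked cytotoxicity.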

[2] = system: thyroid hormone receptor (rat, GH3 cells); assay: qHTS assay to identify small molecule agonists of the thyroid receptor (TR) signaling pathway (AID 743066; calls by dose curve)
[3] = molecular target: Estrogen receptor (Homo sapiens) (UniProt P03372); assay: qHTS assay to identify small molecule antagonists of the estrogen receptor alpha (ER-alpha) signaling pathway (AID 743069; active means well fitted curve in the direction sought with a large enough effect in the signal ratio in the repeat runs, not every such curve was filed as active; the % refers to the signal ratio)
Estrogen receptor (Homo sapiens), sequence (P03372 whole entry, looked up): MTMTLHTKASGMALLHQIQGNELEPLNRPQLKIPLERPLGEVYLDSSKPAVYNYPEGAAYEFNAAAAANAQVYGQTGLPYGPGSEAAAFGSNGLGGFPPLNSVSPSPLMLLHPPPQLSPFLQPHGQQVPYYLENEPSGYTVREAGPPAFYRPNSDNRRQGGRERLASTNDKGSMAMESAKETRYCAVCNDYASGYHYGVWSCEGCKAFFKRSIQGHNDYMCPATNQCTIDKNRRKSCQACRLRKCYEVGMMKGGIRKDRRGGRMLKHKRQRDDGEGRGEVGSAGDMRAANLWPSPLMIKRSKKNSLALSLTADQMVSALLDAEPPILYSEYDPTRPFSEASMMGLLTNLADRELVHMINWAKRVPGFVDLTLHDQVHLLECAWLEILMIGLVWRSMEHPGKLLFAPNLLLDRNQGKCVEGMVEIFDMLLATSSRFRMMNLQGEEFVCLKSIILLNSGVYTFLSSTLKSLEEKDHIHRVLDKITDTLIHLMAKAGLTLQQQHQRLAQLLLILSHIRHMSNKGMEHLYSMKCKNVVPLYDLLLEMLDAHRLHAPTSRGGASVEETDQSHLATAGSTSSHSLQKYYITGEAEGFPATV
In short: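 Screening used a UAS-driven beta-lactamase reporter integrated into HEK293 cells expressing ER-alpha, stimulated with 17beta-estradiol alongside test compounds over 18 hr at 37C; signal came from LiveBLAzer B/G FRET fluorescence.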

[4] = qHTS assay to identify small molecule antagonists of the estrogen receptor alpha (ER-alpha) signaling pathway - cell viability counter screen (AID 743074; calls by dose curve; further: nearly all actives have a fitted effect of over 45% in size)
[5] = molecular target: Estrogen receptor (Homo sapiens) (UniProt P03372); assay: qHTS assay to identify small molecule agonists of the estrogen receptor alpha (ER-alpha) signaling pathway (AID 743075; calls by dose curve)
[6] = molecular target: Estrogen receptor (Homo sapiens) (UniProt P03372); assay: qHTS assay to identify small molecule agonists of the estrogen receptor alpha (ER-alpha) signaling pathway using the BG1 cell line (AID 743079); further: nearly all actives have a fitted effect of over 20% in size
[7] = qHTS assay to identify small molecule antagonists of the estrogen receptor alpha (ER-alpha) signaling pathway using the BG1 cell line (AID 743080; calls by dose curve;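 further: BG1 cells stimulated with 17beta-estradiol alongside compound; series mostly up to about 70 µM; nearly all actives have a fitted effect of over 25% in size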)
In short: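 BG1-Luc-4E2 cells (endogenous full-length ER-alpha, stable 4×ERE-luciferase) were starved 5 days in phenol-red-free medium with 10% charcoal-stripped FBS, plated 24 h, then given compound plus 17beta-estradiol for 21.5 h at 37 C; ONE-Glo luminescence read after 30 min.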

[8] = qHTS assay to identify small molecule antagonists of the estrogen receptor alpha (ER-alpha) signaling pathway using the BG1 cell line - cell viability counter screen (AID 743081);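 further: compound given together with 17beta-estradiol as the ER stimulus; series mostly up to about 70 µM; nearly all actives have a fitted effect of over 45% in size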
Aromatase (Homo sapiens) = Aromatase (Homo sapiens) (UniProt P11511); assay: qHTS assay to identify aromatase inhibitors (AID 743083); further: series mostly up to about 70 µM; nearly all actives have a fitted effect of over 55% in size
Aromatase (Homo sapiens), sequence (P11511 whole entry, looked up): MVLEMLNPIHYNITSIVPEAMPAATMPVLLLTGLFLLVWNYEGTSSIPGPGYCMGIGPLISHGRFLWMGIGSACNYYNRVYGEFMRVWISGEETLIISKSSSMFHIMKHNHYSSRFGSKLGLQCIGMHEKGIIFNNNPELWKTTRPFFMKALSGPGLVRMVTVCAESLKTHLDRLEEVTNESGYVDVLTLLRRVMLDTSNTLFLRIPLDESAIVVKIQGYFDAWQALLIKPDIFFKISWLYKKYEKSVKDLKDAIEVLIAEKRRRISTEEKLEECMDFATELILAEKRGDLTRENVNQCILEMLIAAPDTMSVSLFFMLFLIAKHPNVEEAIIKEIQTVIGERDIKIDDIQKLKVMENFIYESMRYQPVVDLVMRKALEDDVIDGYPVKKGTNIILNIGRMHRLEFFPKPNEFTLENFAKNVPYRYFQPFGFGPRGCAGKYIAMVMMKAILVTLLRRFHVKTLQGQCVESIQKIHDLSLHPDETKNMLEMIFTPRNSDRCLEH

[9] = qHTS assay to identify aromatase inhibitors - cell viability counter screen (AID 743084);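 further: cells stimulated with testosterone during compound exposure; nearly all actives have a fitted effect of over 55% in size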
[10] = qHTS assay to identify small molecule that activate the aryl hydrocarbon receptor (AhR) signaling pathway - cell viability counter screen (AID 743086);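 further: HepG2 liver cells carrying the AhR DRE luciferase reporter; series mostly up to about 70 µM; nearly all actives have a fitted effect of over 45% in size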
In short: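 HepG2-AhR-luc (HG2L7.5c1) cells, 4000/well, were preincubated 5 h at 37C, exposed to compound in qHTS format for 24 hr at 37C, then given CellTiter-Fluor for 30 min; viability was read as fluorescence in the reporter wells.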

[11] = qHTS assay to identify small molecule antagonists of the peroxisome proliferator-activated receptor gamma (PPARg) signaling pathway - cell viability counter screen (AID 743194); further: nearly all actives have a fitted effect of over 55% in size
In short: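 PPARg-UAS-bla HEK293H cells were plated, rested 5 h at 37 C, then treated with compounds plus rosiglitazone (50 nM final) for 17 h at 37 C; viability was then read by CellTiter-Glo luminescence after 30 min at room temperature.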

[12] = qHTS assay for small molecule agonists of the antioxidant response element (ARE) signaling pathway (AID 743202; active means well fitted activation curve with a large enough effect in the signal ratio in the repeat runs, not every such curve was filed as active; the % refers to the signal ratio; further: potency means the concentration at half of the fitted maximal effect)
In short: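 Steps: seed ARE-bla HepG2 cells (2,000/well); incubate 5 h at 37 C; add compounds by pin tool; incubate 16 h at 37 C; add FRET substrate; read fluorescence after 2 h at RT.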

[13] = qHTS assay for small molecule agonists of the antioxidant response element (ARE) signaling pathway - cell viability counter screen (AID 743203; calls by dose curve; further: nearly all actives have a fitted effect of over 55% in size)
In short: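 Parallel cytotoxicity read-out for the ARE-bla screen: HepG2 reporter cells, 16 hrs with compounds, then CellTiter-Glo luminescence.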

[14] = qHTS assay for small molecule activators of the heat shock response signaling pathway - cell viability counter screen (AID 743209); further: nearly all actives have a fitted effect of over 50% in size
In short: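 To flag cytotoxic compounds, HSE-bla HeLa cells plated at 1500 cells/well were dosed for 5 h at 37 C, followed by the reporter FRET read and then CellTiter-Glo, with luminescence recorded 30 min after reagent addition.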

[15] = qHTS assay for small molecule activators of the heat shock response signaling pathway (AID 743210; active means well fitted activation curve with a large enough effect in the signal ratio in the repeat runs, with a control signal flat, not every such curve was filed as active; the % refers to the signal ratio;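 further: HeLa cells with beta-lactamase reporter driven by heat shock elements; series mostly up to about 63 µM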)
In short: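 Activation of heat shock element-controlled beta-lactamase expression is measured in HeLa cells by LiveBLAzer FRET fluorescence, with compound exposure lasting 5 h at 37 C and substrate loading 2.5 h at room temperature.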

[16] = qHTS assay to identify small molecule agonists of the peroxisome proliferator-activated receptor delta (PPARd) signaling pathway - cell viability counter screen (AID 743211); further: nearly all actives have a fitted effect of over 55% in size
In short: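 Following 5 h plating at 37 C and 5% CO2, PPARd UAS-bla HEK293H cells took up test compounds for 17 h. Viability was quantified by luminescence 30 min after CellTiter-Glo addition at room temperature.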

[17] = molecular target: Aryl hydrocarbon receptor (Homo sapiens) (UniProt P35869); assay: qHTS assay to identify small molecule that activate the aryl hydrocarbon receptor (AhR) signaling pathway (AID 743085);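 further: HG2L7.5c1 human HepG2 liver cells with stably integrated DRE-driven firefly reporter; series mostly up to about 70 µM; nearly all actives have a fitted effect of over 15% in size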
Aryl hydrocarbon receptor (Homo sapiens), sequence (P35869 whole entry, looked up): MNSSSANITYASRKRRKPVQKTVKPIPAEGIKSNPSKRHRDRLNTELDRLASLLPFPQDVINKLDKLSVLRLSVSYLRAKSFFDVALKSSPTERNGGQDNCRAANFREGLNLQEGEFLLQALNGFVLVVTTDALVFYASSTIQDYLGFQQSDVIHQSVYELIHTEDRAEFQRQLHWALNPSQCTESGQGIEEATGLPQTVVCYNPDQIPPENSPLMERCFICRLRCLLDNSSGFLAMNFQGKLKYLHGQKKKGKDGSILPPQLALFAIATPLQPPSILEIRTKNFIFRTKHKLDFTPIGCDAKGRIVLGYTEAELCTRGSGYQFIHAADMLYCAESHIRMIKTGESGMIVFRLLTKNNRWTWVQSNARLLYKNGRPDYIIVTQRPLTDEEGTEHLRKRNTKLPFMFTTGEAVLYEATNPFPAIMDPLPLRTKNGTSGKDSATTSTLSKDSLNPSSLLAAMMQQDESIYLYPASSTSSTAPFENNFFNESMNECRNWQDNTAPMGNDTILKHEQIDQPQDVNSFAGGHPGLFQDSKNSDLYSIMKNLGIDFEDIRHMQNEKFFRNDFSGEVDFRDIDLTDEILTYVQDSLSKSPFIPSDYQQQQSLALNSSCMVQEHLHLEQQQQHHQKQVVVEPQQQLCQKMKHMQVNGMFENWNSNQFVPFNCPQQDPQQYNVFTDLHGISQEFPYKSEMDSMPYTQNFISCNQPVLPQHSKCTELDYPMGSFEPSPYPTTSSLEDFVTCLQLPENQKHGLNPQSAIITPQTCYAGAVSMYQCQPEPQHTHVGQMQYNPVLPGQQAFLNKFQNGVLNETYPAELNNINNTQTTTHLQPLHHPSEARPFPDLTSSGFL
In short: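 Measured in HG2L7.5c1 cells: CellTiter-Fluor signal (30 min incubation, 37C) for viability, then luciferase luminescence (30 min, room temperature). Compound contact time was 24 h at 37C, following a 5 h pre-incubation.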

[18] = molecular target: Peroxisome proliferator-activated receptor gamma (Homo sapiens) (UniProt P37231); assay: qHTS assay to identify small molecule agonists of the peroxisome proliferator-activated receptor gamma (PPARg) signaling pathway (AID 743094; active means well fitted activation curve with a large enough effect in the signal ratio in the repeat runs, not every such curve was filed as active; the % refers to the signal ratio)
Peroxisome proliferator-activated receptor gamma (Homo sapiens), sequence (P37231 whole entry, looked up): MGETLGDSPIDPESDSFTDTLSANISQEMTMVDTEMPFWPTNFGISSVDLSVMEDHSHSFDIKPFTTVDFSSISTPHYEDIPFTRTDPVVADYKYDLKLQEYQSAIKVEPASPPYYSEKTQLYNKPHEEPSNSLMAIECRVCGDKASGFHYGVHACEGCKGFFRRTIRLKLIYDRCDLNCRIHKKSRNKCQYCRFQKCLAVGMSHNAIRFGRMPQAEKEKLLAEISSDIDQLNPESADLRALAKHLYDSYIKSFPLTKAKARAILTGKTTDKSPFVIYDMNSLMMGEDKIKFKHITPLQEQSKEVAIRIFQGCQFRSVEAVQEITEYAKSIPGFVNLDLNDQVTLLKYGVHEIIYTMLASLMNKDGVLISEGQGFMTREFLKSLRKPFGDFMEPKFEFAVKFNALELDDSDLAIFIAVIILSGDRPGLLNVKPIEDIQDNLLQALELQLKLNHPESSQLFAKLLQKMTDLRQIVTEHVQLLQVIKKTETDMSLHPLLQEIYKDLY
In short: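 Fluorescence-based beta-lactamase readout in HEK293H PPARg UAS-bla cells after 17 h compound exposure (37C) and 1 h B/G FRET substrate incubation at room temperature.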

[19] = molecular target: Peroxisome proliferator-activated receptor gamma (Homo sapiens) (UniProt P37231); assay: qHTS assay to identify small molecule antagonists of the peroxisome proliferator-activated receptor gamma (PPARg) signaling pathway (AID 743191; calls by dose curve; further: series mostly up to about 63 µM; nearly all actives have a fitted effect of over 30% in size)
In short: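 GeneBLAzer PPARg UAS-bla HEK293H cells carrying a UAS-driven beta-lactamase reporter were plated at 3000 cells/well, preincubated 5 h at 37C, then given compound for 17 h at 37C; LiveBLAzer B/G FRET substrate was read after 1 h at room temperature.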

Measured: Potency

O=C(O)c1ccccc1C(=O)O
not listed: [17] | [18] | [19]
inactive: all other assays above

COc1cc(OC)c(C(=O)CCCN2CCCC2)c(OC)c1
not listed: [3] | [5] | [6] | [7]
inactive: all other assays above

C=CC(=O)OCCC(=O)O
active: [12] 9.69 µM
not listed: [7]
inactive: all other assays above

CCCCCCO
not listed: [6] | [15] | [17]
inactive: all other assays above

COc1ccc(N)c(C)c1
not listed: [6] | [18] | [19]
inactive: all other assays above

COCCCN
not listed: [17] | [19]
inactive: all other assays above

Cc1ccc2ncccc2c1
not listed: [15] | [17]
inactive: all other assays above

O=[N+]([O-])c1ccc2nc[nH]c2c1
not listed: [4] | [12] | [15] | [17]
inactive: all other assays above

COc1ccc(C)cc1N
not listed: [15] | [17]
inactive: all other assays above

O=C(O)c1ccc(C(=O)O)c(C(=O)O)c1
not listed: [4]
inactive: all other assays above

CC(C)OP(=O)(CP(=O)(OC(C)C)OC(C)C)OC(C)C
not listed: [3] | [17]
inactive: all other assays above
